Measurements as given in PubChem BioAssay (EPA / NIEHS).
Inconclusive results are not listed. Calls of active or inactive are those of the source. The calls were made as follows, unless noted: active = hit-call score of the fitted dose curve at least 0.9, where 1 is the maximum; inconclusive = response in the unintended direction; inactive = score below 0.9.

Experiments:
[1] = target: Bile acid receptor (Homo sapiens) (UniProt Q96RI1); experiment: ATG_IR1_CIS: Attagene CIS-FACTORIAL HepG2 Assay for human Nuclear Receptor Subfamily 1 Group H Member 4 (NR1H4), IR1 submotif (AID 2282946; active = hit-call score of the fitted dose curve at least 0.9, where 1 is the maximum; inactive = score below 0.9); conditions: IR1 reporter transcription, actives raise or lower the signal
Summary of the method: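 Fluorescence of capillary-separated, HpaI-digested RT-PCR reporter products gave IR1-element mRNA induction in HepG2 cells 24 h after dosing. Endogenous transcription factors drove the cis-regulated reporters; activity was fitted bidirectionally against DMSO.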

[2] = target: Glucocorticoid receptor (Homo sapiens) (UniProt P04150); experiment: ATG_GR_TRANS: Attagene TRANS-FACTORIAL HepG2 Assay for human Glucocorticoid Receptor (GR) (AID 2282978); conditions: HepG2 Attagene TRANS GR reporter, mRNA transcription;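 also: activators score as hits since higher reporter transcript over DMSO is fitted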
Summary of the method: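 Fluorescent capillary-electrophoresis quantitation of reporter mRNA is the readout, taken 24 h after dosing human HepG2 cells carrying transiently transfected GAL4-UAS reporter units activated by chimeric NR-GAL4 fusions; activity scored as induction over DMSO.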

[3] = target: Oxysterols receptor LXR-alpha (Homo sapiens) (UniProt Q13133); experiment: ATG_LXRa_TRANS: Attagene TRANS-FACTORIAL HepG2 Assay for human Liver X Receptor alpha (LXRa) (AID 2282980); conditions: HepG2 Attagene TRANS reporter, LXRa transactivation
Summary of the method: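 HepG2 cells transiently transfected with GAL4-UAS reporter units for chimeric NR-Gal4 proteins, exposed to chemicals for 24 h. Reporter mRNA quantified by RT-PCR and capillary electrophoresis; gain of signal fitted relative to DMSO.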

[4] = target: human Peroxisome Proliferator-activated Receptor delta (PPARd), PPARD (gene 5467) (UniProt Q03181); experiment: ATG_PPARd_TRANS: Attagene TRANS-FACTORIAL HepG2 Assay for human Peroxisome Proliferator-activated Receptor delta (PPARd) (AID 2283002)
Summary of the method: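 Fluorescence from capillary electrophoresis of labelled RT-PCR reporter fragments gives the signal; DMSO sets baseline. Cells: HepG2 transiently carrying GAL4-UAS reporter units plus chimeric nuclear receptor-Gal4 proteins, exposed to chemicals for 24 h.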

[5] = target: Peroxisome proliferator-activated receptor gamma (Homo sapiens) (UniProt P37231); experiment: ATG_PPARg_TRANS: Attagene TRANS-FACTORIAL HepG2 Assay for human Peroxisome Proliferator-activated Receptor-gamma (PPARg) (AID 2283007)
Summary of the method: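 Transient transfection of HepG2 with GAL4-UAS-driven reporter units; chemical dosing 24 h; total RNA → oligo(dT) RT → PCR with reporter primers → 6-FAM primer extension → HpaI digest 2 h 37 C → capillary electrophoresis. Positive direction vs DMSO.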

[6] = target: Nuclear receptor subfamily 1 group I member 2 (Homo sapiens) (UniProt O75469); experiment: ATG_PXR_TRANS: Attagene TRANS-FACTORIAL HepG2 Assay for human Pregnane X Receptor (PXR) (AID 2283008)
Summary of the method: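 HepG2 transfected (FuGene 6) with GAL4-UAS reporter units + PXR-Gal4 chimera; dosed 24 h. Total RNA → oligo(dT) RT → PCR → 6-FAM primer extension → HpaI cut → CE. Gain-of-signal vs DMSO.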

[7] = target: human RAR-related Orphan Receptor beta (RORb), RORB (gene 6096) (UniProt Q92753); experiment: ATG_RORb_TRANS: Attagene TRANS-FACTORIAL HepG2 Assay for human RAR-related Orphan Receptor beta (RORb) (AID 2283010)
Summary of the method: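 Multiplexed transcription-factor reporter assay: HepG2 cells transiently carrying NR-Gal4/GAL4-UAS constructs, 24 h treatment, mRNA quantified by RT-PCR plus capillary electrophoresis fluorescence; activity scored as induction over DMSO.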

[8] = target: human Thyroid Receptor alpha (THRa1), THRA (gene 7067) (UniProt P10827); experiment: ATG_THRa1_TRANS: Attagene TRANS-FACTORIAL HepG2 Assay for human Thyroid Receptor alpha (THRa1) (AID 2283014)
Summary of the method: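 HepG2 cells transiently transfected with chimeric NR-Gal4 and GAL4-UAS reporter units, dosed 24 h. Reporter mRNA quantified by RT-PCR, fluorescent labeling, HpaI digestion and capillary electrophoresis; gain-of-signal fit versus DMSO.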

[9] = ATG_XTT_Cytotoxicity: Cytotoxicity Assessment in the Attagene TRANS-FACTORIAL HepG2 Assay (AID 2283584);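 as to AC50: XTT signal for cell number as viability in transfected HepG2 cells; cells exposed to compound for 24 h before reading; active means loss of viability signal versus DMSO baseline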
Summary of the method: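 HepG2 cells transiently transfected with GAL4-UAS multiple reporter units, dosed 24 h; cytotoxicity read by XTT as loss of signal versus DMSO baseline.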

[10] = TOX21_p53_BLA_p3_viability: Viability Assessment in the Tox21 HCT-116 p53 Agonism Beta-lactamase Assay, Phase 3 (AID 2283593);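 also: cells exposed to compound for 16 h before reading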
Summary of the method: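 HCT116 cells, 4000/well, dosed 5 h after plating by pin transfer (217-fold dilution from DMSO stock) and incubated 16 h at 37C, 5% CO2. Viability read as ATP luminescence with CellTiter-Glo after 30 min at room temperature.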

[11] = TOX21_p53_BLA_p4_viability: Viability Assessment in the Tox21 HCT-116 p53 Agonism Beta-lactamase Assay, Phase 4 (AID 2283597);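 also: hits lower the luminescence signal meaning cytotoxicity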
Summary of the method: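 4000 HCT116 cells per well; 5 h attachment; compounds from DMSO, 217-fold dilution; 16 h at 37C. Then CCF4-AM, 2 h RT, followed by CellTiter-Glo, 30 min RT, luminescence. Decrease = cytotoxicity.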

[12] = ACEA_ER_AUC_viability: ACEA Biosciences xCELLigence Real-Time Cell Analysis on Estrogen Receptor Agonism for Viability (AID 2283782);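 also: hit means loss of impedance signal meaning reduced cell growth or viability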
Summary of the method: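 Read-out: real-time electrical impedance (RT-CES) area under curve, loss of signal taken as reduced viability, normalized to DMSO baseline. T-47D cells, charcoal-stripped serum medium, compounds up to 100 uM final, continuous exposure, 80 h.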

[13] = ATG_M_19_TRANS: Attagene TRANS-FACTORIAL HepG2 Assay for M19 Transcription Factor (Internal Marker) (AID 2282974); conditions: HepG2 Attagene TRANS-FACTORIAL M19 internal marker reporter
Summary of the method: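 Fluorescence of 6-FAM-labelled reporter cDNA fragments, separated by capillary electrophoresis, served as the readout. These derived from HepG2 cells carrying transfected GAL4-UAS reporter units after 24 h dosing, with DMSO as negative control.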

[14] = target: Oxysterols receptor LXR-beta (Homo sapiens) (UniProt P55055); experiment: ATG_LXRb_TRANS: Attagene TRANS-FACTORIAL HepG2 Assay for human Liver X Receptor beta (LXRb) (AID 2282981); conditions: HepG2 Attagene TRANS GAL4-LXRb reporter, mRNA
Summary of the method: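 Readout: fluorescent reporter mRNA fragments resolved by capillary electrophoresis after RT-PCR. System: transiently transfected human HepG2, exogenous LXRb-Gal4 chimera driving GAL4-UAS reporter, 24 h dosing. Activity fitted upward against DMSO baseline.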

[15] = target: human RAR-related Orphan Receptor gamma (RORg), RORC (gene 6097) (UniProt P51449); experiment: ATG_RORg_TRANS: Attagene TRANS-FACTORIAL HepG2 Assay for human RAR-related Orphan Receptor gamma (RORg) (AID 2283011)
Summary of the method: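 HepG2 cells transiently transfected with GAL4-UAS reporter units and chimeric RORg-Gal4 construct; after 24 h chemical exposure, reporter mRNA measured by RT-PCR with fluorescent capillary electrophoresis, gain of signal fitted against DMSO.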

[16] = target: Bile acid receptor (Homo sapiens) (UniProt Q96RI1); experiment: ATG_FXR_TRANS: Attagene TRANS-FACTORIAL HepG2 Assay for Farnesoid X Receptor (FXR) (AID 2282979); conditions: HepG2 Attagene TRANS FXR-GAL4 reporter transcription;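 also: hits raise reporter mRNA above DMSO so AC50 marks FXR activation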
Summary of the method: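 HepG2 cells were transiently transfected with GAL4-UAS reporters driven by chimeric NR-Gal4 proteins and dosed for 24 h. Reporter mRNA was quantified by RT-PCR, fluorescent labelling, HpaI digestion and capillary electrophoresis, with gain of signal scored versus DMSO.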

[17] = target: human Vitamin D Receptor (VDR), VDR (gene 7421) (UniProt P11473); experiment: ATG_VDR_TRANS: Attagene TRANS-FACTORIAL HepG2 Assay for human Vitamin D Receptor (VDR) (AID 2283022)
Summary of the method: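 HepG2 cells were transiently transfected with GAL4-UAS reporter units and a chimeric VDR-Gal4 construct, then dosed for 24 hours. Reporter mRNA was quantified by RT-PCR, fluorescent labeling, HpaI digestion and capillary electrophoresis; gain of signal analysed vs DMSO.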

[18] = CCTE_Harrill_HTTr_Viability_MCF7: CCTE's 6-hour Cell Viability Assessment for the High-Throughput Transcriptomics (HTTr) Platform, in MCF-7 cells cultured in DMEM + 10% fetal bovine serum, Harrill Lab (AID 2284010; active = hit-call score of the fitted dose curve at least 0.9, where 1 is the maximum; inactive = score below 0.9)
Summary of the method: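 Eight-point concentration series, six-hour exposure. Propidium iodide exclusion imaged to assess membrane integrity as a cytotoxicity readout; bidirectional fitting was done with DMSO as negative control and activity baseline.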

[19] = CCTE_Harrill_HTTr_Apoptosis_MCF7: CCTE's 6-hour Apoptosis Assessment for the High-Throughput Transcriptomics (HTTr) Platform, in MCF-7 cells cultured in DMEM + 10% fetal bovine serum, Harrill Lab (AID 2284011; active = hit-call score of the fitted dose curve at least 0.9, where 1 is the maximum; inactive = score below 0.9)
Summary of the method: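 MCF-7 cells in DMEM + 10% FBS exposed 6 h to chemicals over an eight-point dilution series. Caspase-3/7 activation imaged by high-content CellEvent Green staining; fitted bidirectionally versus DMSO.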

[20] = ATG_GAL4_TRANS: Attagene TRANS-FACTORIAL HepG2 Assay for GAL4 (Internal Marker) (AID 2282976); conditions: HepG2 Attagene TRANS GAL4 internal marker reporter
Summary of the method: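 Background-control readout: GAL4-UAS reporter transcript in transiently transfected HepG2 cells after 24 h compound exposure. Measured by RT-PCR, 6-FAM primer extension, HpaI digest and capillary electrophoresis; gain-of-signal fit versus DMSO.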

Measured: AC50

Sequence of Nuclear receptor subfamily 1 group I member 2 (Homo sapiens) (O75469 whole entry, looked up, the tested form may be a part): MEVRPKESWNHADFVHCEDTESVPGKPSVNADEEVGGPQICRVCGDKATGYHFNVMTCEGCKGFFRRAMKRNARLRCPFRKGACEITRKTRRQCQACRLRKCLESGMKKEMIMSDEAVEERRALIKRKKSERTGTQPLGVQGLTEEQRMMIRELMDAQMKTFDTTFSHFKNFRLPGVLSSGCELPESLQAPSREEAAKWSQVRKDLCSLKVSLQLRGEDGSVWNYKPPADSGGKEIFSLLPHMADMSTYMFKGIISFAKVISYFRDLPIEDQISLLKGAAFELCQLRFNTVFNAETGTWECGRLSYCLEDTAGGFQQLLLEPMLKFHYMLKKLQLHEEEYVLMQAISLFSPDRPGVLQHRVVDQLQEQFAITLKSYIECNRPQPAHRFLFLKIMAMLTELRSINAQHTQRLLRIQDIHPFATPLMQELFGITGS
Sequence of human RAR-related Orphan Receptor beta (RORb), RORB (gene 6096) (Q92753 whole entry, looked up, the tested form may be a part): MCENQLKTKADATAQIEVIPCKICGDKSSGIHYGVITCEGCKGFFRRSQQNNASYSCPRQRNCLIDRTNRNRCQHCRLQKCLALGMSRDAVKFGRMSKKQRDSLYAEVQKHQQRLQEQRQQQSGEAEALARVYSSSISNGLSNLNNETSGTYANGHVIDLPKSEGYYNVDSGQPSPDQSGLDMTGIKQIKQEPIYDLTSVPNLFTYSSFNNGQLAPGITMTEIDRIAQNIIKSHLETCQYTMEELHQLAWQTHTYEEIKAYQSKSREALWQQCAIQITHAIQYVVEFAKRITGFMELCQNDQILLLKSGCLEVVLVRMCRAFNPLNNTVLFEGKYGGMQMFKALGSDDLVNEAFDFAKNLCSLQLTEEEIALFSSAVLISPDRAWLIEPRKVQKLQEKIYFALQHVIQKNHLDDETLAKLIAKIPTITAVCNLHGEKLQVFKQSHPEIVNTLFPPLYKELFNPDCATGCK
Sequence of human Thyroid Receptor alpha (THRa1), THRA (gene 7067) (P10827 whole entry, looked up, the tested form may be a part): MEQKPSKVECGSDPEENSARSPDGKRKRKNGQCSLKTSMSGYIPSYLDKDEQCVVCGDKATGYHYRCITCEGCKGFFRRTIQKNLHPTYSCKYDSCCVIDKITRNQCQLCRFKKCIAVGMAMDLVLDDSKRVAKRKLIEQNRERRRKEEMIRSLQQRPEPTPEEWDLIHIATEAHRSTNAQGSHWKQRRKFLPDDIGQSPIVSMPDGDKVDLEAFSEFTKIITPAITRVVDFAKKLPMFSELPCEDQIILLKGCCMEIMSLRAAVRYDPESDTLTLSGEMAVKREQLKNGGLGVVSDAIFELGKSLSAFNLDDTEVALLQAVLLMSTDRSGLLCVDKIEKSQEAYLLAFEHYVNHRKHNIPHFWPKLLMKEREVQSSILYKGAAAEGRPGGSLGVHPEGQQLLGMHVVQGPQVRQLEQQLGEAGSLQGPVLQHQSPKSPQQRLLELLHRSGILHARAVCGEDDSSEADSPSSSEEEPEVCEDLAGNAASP
Sequence of Peroxisome proliferator-activated receptor gamma (Homo sapiens) (P37231 whole entry, looked up, the tested form may be a part): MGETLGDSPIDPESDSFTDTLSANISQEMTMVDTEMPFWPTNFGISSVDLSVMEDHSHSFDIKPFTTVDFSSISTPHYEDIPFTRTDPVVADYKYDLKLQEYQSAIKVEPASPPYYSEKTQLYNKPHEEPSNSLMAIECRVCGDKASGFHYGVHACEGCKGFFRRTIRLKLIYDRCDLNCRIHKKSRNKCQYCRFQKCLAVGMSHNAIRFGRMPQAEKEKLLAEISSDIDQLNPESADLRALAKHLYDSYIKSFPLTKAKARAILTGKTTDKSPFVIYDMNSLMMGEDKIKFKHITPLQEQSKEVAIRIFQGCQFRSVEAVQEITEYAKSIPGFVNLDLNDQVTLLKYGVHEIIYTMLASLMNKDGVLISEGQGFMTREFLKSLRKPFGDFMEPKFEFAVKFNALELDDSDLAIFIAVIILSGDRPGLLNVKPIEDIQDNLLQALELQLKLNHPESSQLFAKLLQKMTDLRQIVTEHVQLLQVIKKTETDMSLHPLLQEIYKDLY
Sequence of Glucocorticoid receptor (Homo sapiens) (P04150 whole entry, looked up, the tested form may be a part): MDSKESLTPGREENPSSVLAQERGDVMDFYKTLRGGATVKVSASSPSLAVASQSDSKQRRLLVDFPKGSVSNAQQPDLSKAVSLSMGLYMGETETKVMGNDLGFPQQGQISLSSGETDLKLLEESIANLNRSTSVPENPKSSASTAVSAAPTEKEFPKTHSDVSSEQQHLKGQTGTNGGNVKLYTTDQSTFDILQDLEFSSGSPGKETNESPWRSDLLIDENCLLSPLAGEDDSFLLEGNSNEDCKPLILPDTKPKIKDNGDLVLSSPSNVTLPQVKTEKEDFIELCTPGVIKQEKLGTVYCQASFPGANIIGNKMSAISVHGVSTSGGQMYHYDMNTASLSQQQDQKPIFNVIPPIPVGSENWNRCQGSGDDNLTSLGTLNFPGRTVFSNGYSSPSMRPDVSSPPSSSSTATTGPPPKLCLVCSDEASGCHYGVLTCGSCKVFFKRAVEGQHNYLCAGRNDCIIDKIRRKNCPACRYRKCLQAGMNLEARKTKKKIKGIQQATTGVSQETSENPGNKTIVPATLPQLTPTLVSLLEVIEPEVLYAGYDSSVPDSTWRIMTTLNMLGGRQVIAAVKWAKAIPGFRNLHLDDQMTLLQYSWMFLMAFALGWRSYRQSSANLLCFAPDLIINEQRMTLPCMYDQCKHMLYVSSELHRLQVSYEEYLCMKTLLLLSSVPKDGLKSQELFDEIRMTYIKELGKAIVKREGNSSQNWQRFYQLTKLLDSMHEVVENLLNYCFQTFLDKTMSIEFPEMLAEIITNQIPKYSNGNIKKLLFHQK
Sequence of human RAR-related Orphan Receptor gamma (RORg), RORC (gene 6097) (P51449 whole entry, looked up, the tested form may be a part): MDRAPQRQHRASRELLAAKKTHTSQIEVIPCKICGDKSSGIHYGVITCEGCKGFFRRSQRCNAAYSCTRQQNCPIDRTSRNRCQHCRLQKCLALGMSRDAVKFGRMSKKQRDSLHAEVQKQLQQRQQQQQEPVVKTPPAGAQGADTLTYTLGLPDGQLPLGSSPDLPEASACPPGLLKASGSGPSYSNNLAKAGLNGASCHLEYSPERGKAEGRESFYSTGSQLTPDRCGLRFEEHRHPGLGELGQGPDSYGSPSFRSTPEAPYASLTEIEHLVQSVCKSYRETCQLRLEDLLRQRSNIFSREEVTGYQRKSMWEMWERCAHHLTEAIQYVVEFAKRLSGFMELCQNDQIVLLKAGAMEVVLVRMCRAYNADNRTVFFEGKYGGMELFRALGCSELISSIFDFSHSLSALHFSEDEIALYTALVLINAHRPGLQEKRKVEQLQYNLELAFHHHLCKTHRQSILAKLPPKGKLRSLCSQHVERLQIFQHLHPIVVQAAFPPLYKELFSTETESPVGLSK
Sequence of human Vitamin D Receptor (VDR), VDR (gene 7421) (P11473 whole entry, looked up, the tested form may be a part): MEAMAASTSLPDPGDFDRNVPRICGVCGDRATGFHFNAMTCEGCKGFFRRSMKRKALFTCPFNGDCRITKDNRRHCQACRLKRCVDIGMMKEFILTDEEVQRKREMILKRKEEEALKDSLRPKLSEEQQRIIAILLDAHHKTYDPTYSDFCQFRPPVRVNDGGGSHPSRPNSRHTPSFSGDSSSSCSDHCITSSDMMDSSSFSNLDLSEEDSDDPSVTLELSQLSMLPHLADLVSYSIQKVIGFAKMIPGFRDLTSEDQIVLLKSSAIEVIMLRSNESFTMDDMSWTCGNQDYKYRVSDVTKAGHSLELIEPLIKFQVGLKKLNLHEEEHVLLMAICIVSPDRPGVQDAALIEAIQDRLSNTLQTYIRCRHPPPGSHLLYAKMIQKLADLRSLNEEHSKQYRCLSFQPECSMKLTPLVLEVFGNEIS
Sequence of Oxysterols receptor LXR-beta (Homo sapiens) (P55055 whole entry, looked up, the tested form may be a part): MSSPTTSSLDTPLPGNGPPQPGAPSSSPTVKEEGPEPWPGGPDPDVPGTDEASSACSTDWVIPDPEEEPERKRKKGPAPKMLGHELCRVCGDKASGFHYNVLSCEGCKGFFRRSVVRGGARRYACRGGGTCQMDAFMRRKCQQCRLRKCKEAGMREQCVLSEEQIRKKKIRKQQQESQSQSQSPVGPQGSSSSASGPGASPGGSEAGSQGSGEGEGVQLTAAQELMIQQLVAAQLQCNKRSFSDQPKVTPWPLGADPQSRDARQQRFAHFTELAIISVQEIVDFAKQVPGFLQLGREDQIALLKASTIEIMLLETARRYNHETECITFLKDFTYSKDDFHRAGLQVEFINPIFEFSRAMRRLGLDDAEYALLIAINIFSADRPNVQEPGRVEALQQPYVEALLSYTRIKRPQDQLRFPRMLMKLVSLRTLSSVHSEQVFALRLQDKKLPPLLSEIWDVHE
Sequence of Bile acid receptor (Homo sapiens) (Q96RI1 whole entry, looked up, the tested form may be a part): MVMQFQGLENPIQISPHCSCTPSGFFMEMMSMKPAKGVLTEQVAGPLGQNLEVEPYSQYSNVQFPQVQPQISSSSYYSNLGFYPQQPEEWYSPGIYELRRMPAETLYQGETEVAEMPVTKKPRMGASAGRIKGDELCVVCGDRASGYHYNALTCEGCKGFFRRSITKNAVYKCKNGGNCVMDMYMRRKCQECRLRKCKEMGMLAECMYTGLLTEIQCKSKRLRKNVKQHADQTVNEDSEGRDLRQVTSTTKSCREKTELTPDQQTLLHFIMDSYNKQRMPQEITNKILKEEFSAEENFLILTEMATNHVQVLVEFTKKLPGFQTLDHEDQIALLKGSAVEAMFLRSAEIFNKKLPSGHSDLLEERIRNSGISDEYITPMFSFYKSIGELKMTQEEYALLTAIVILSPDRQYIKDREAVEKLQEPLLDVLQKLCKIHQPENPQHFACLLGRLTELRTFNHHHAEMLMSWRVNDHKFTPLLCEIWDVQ

C=CCOCC(CC)(CO)COCC=C
inactive: [13] | [14] | [4] | [15] | [8] | [10] | [11] | [12]

C=CC(C)(CCC=C(C)C)OC(=O)c1ccccc1 (stereo not given)
active: [12] 72.6 µM
inactive: [1] | [2] | [16] | [8] | [10]

CCc1cc(C(N)=S)ccn1
inactive: [3] | [7] | [17] | [10] | [11] | [18] | [19]

O=C(c1ccccc1)c1ccccc1O
inactive: [2] | [5] | [17]
active: [12] 76.9 µM

CC/C=C\CC/C=C/C(OCC)OCC
active: [12] 82.5 µM
inactive: [14] | [4] | [6] | [7] | [15] | [8] | [11]

CCOC(=O)CC(=O)OCC
not listed: [3] | [4] | [5] | [6] | [9] | [11] | [12] | [14]
inactive: all other assays above

C=CCOC(=O)C(=C)C
inactive: [2] | [4] | [7] | [17] | [9] | [10] | [11] | [12]

C/C=C(\C)C(=O)OCC/C=C\CC
inactive: [1] | [13] | [20] | [16] | [3] | [15] | [17] | [12]

NC(N)=Nc1nc(CSCCC(N)=NS(N)(=O)=O)cs1
inactive: [1] | [20] | [2] | [16] | [14] | [8] | [9] | [10] | [11] | [18] | [19]

Nc1nnc(-c2ccc([N+](=O)[O-])o2)o1
active: [9] 159 µM
inactive: [13] | [14] | [4] | [5] | [10] | [11]

Cc1cc(-n2nc3ccc(Cl)cc3n2)c(O)c(C(C)(C)C)c1
inactive: [1] | [20] | [2] | [16] | [4] | [6] | [15] | [10]

CCCCNC(N)=O
not listed: [3] | [12] | [13] | [15] | [18] | [19] | [20]
inactive: all other assays above

O=C(Oc1ccccc1)c1ccccc1
not listed: [2] | [3] | [10] | [11] | [16] | [17] | [20]
inactive: all other assays above
